PubChem BioAssay (Tox21)
Values joined by “and” are separate entries in the source; they are usually repeats but may differ in a detail not shown here. Equal entries are not always repeated. Inconclusive results are not listed. Unmarked numbers belong to inactive results. Active and inactive are the calls of the source. Calls come from the whole dose curve; as a rule, active = well fitted curve in the direction sought with a large enough effect in the repeat runs; inconclusive = weak or mixed curves; inactive = no such curve, though single readings can be large; an effect the other way counts as inactive or inconclusive.

target: Luciferin 4-monooxygenase (Photinus pyralis) (UniProt P08659); experiment: qHTS assay to identify small molecule inhibitors of firefly luciferase (AID 1224835); note: nearly all actives have a fitted effect of over 25% in size; note: potency is the fitted concentration of half-maximal effect; conditions: purified P. pyralis luciferase, luminescence inhibition; series mostly up to 115 µM; activity change, negative = inhibition: at the top concentration
Sequence (P08659 whole entry, looked up): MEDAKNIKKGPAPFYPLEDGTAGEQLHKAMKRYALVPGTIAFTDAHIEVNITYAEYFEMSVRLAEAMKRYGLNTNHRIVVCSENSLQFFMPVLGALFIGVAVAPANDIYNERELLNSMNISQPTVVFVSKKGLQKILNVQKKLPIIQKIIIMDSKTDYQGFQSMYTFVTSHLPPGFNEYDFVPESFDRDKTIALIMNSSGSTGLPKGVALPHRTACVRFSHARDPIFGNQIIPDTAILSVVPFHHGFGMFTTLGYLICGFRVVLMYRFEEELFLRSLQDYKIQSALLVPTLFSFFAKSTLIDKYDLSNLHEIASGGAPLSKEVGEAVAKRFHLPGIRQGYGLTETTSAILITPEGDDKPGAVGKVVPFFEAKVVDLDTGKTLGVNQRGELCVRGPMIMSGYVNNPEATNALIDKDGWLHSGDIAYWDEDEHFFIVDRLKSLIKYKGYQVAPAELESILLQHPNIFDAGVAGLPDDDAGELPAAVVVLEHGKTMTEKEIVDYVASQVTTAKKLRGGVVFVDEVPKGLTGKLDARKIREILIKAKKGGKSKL
Summary of the method: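 Biochemical qHTS: compounds run as interplate titrations against purified firefly enzyme, with D-luciferin and ATP each at its KM concentration. Light output recorded by CCD imaging.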
% is set by controls: 0 for no effect and ±100 for the full control effect.

| Compound | activity change, negative = inhibition | Potency |
| --- | --- | --- |
| O=C(O)CNC(=O)c1ccc([N+](=O)[O-])cc1 | -4.67% |  |
| Cn1cc(S(C)=O)c(=O)c2ccc(F)cc21 (configuration not stated) | -7.34% [at 52.9 µM] |  |
| C=CCOCC(CC)(CO)COCC=C | 0.475% |  |
| C=C1CC[C@H]2C[C@@H]1C2(C)C | -0.591% |  |
| O=C1NC(=O)[C@@]2(CCOc3ccc(F)cc32)N1 | -3.5% [at 52.9 µM] |  |
| CC/C=C\CC/C=C/CO | 1.09% |  |
| CN1CCCC1 | 2.48% |  |
| O=c1cc(CO)occ1O | 3.09% [at 52.9 µM] |  |
| CO[Si](CCCOCC1CO1)(OC)OC (configuration not stated) |  | inactive |
| CCN(CC)CCNC(=O)c1cc(S(C)(=O)=O)ccc1OC | -0.627% [at 52.9 µM] |  |
| N=C(N)c1ccccc1 | 0.902% |  |
| O=c1cc(-c2ccccc2)oc2ccccc12 |  | 7.97 µM (active) and 12.6 µM (active) |
| COc1ccc2c(c1)CCCC2=O | 1.39% [at 52.9 µM] |  |
| NC(=O)c1cn(Cc2c(F)cccc2F)nn1 | -2.52% [at 52.9 µM] |  |
| NC(CSCC(=O)O)C(=O)O (configuration not stated) | -0.188% [at 52.9 µM] |  |
| O=C1CCCCCCCCCCCN1 |  | inactive |
| COc1ccc(CCN(C)CCCC(C#N)(c2cc(OC)c(OC)c(OC)c2)C(C)C)cc1OC (configuration not stated) | -1.71% [at 52.9 µM] |  |
| CC(=O)N(CC(O)CO)c1c(I)c(C(=O)NCCO)c(I)c(C(=O)NCC(O)CO)c1I (configuration not stated) | 8.6% [at 52.9 µM] |  |
| C/C=C(\C)C#N | 1.27% |  |
| COC(=O)CCSCCC(=O)OC | 2.04% |  |
| COc1ccccc1OCC(O)CN1CCN(CC(=O)Nc2c(C)cccc2C)CC1 (configuration not stated) | 1.06% [at 52.9 µM] |  |
| CC(=O)OCC(=O)[C@@]1(O)CC[C@H]2[C@@H]3CCC4=CC(=O)CC[C@]4(C)[C@H]3C(=O)C[C@@]21C | -1.24% [at 52.9 µM] |  |
| N=C(N)c1ccc(OCCCOc2ccc(C(=N)N)cc2)cc1 | -0.644% [at 52.9 µM] |  |
| CCC=O | 4.5% |  |
| Nc1ccccc1S(=O)(=O)O | -1.22% |  |
| Nc1nc2c(ncn2COC(CO)CO)c(=O)[nH]1 | 2.1% [at 52.9 µM] |  |
| CCN(CC)CCOCCOC(=O)C1(c2ccccc2)CCCC1 | 0.76% [at 52.9 µM] |  |
| C[C@H]1C[C@@H](O)CC(C)(C)C1 | 0.241% |  |
| CC/C=C\CCOC(C)=O | 0.0907% |  |

system: not listed separately; experiment: qHTS assay to identify small molecule agonists of the constitutive androstane receptor (CAR) signaling pathway - cell viability counter screen (AID 1224836); conditions: HepG2-CYP2B6-hCAR viability, CellTiter-Fluor, 23 h, PK11195 added to every well; series mostly up to 92.4 µM; viability change, negative = cytotoxic: at the top concentration; note: nearly all actives have a fitted effect of over 45% in size
Summary of the method: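 Fluorescence from CellTiter-Fluor indicates live cells after 23 h exposure. The human hepatoma line expresses hCAR and a CYP2B6-2.2kb reporter. Incubation medium contains 0.75 uM PK11195 (final).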

| Compound | viability change, negative = cytotoxic | Potency |
| --- | --- | --- |
| O=C(O)CNC(=O)c1ccc([N+](=O)[O-])cc1 | 2.37% |  |
| Cn1cc(S(C)=O)c(=O)c2ccc(F)cc21 (configuration not stated) | 1.9% [at 42.5 µM] |  |
| C=CCOCC(CC)(CO)COCC=C | -8.23% |  |
| CC(=O)Nc1ccc(S(N)(=O)=O)cc1 | -14% |  |
| C=C1CC[C@H]2C[C@@H]1C2(C)C | -0.608% |  |
| CCCCCCCCS(=O)(=O)Cl | 13.8% |  |
| C=C[Si](OC(=C)C)(OC(=C)C)OC(=C)C | 7.28% |  |
| O=C1NC(=O)[C@@]2(CCOc3ccc(F)cc32)N1 | 0.993% [at 42.5 µM] |  |
| CC/C=C\CC/C=C/CO | 1.48% |  |
| CN1CCCC1 | -0.23% |  |
| O=c1cc(CO)occ1O | 7.75% [at 42.5 µM] |  |
| CC(=O)CC(C)C | 1.9% |  |
| CO[Si](CCCOCC1CO1)(OC)OC (configuration not stated) |  | inactive |
| CCN(CC)CCNC(=O)c1cc(S(C)(=O)=O)ccc1OC | 1.63% [at 42.5 µM] |  |
| N=C(N)c1ccccc1 | 1.82% |  |
| O=c1cc(-c2ccccc2)oc2ccccc12 |  | inactive |
| COc1ccc2c(c1)CCCC2=O | -1.85% [at 42.5 µM] |  |

| Compound | viability change, negative = cytotoxic | Potency |
| --- | --- | --- |
| NC(CSCC(=O)O)C(=O)O (configuration not stated) | 3.19% [at 42.5 µM] |  |
| O=C1CCCCCCCCCCCN1 |  | inactive |
| Cc1cnc(NS(=O)(=O)c2ccc(N)cc2)nc1 | 2.39% [at 42.5 µM] |  |
| CC(=O)N(CC(O)CO)c1c(I)c(C(=O)NCCO)c(I)c(C(=O)NCC(O)CO)c1I (configuration not stated) | 0.651% [at 42.5 µM] |  |
| C/C=C(\C)C#N | 1.02% |  |
| COC(=O)CCSCCC(=O)OC | 4.33% |  |
| COc1ccccc1OCC(O)CN1CCN(CC(=O)Nc2c(C)cccc2C)CC1 (configuration not stated) | -6.27% [at 42.5 µM] |  |
| CN(C)CCCSc1ccccc1NC(=O)/C=C/c1ccccc1 | -23.2% [at 42.5 µM] |  |
| CC(=O)OCC(=O)[C@@]1(O)CC[C@H]2[C@@H]3CCC4=CC(=O)CC[C@]4(C)[C@H]3C(=O)C[C@@]21C | 6.26% [at 42.5 µM] |  |
| N=C(N)c1ccc(OCCCOc2ccc(C(=N)N)cc2)cc1 | -27% [at 42.5 µM] |  |
| CCC=O | 7.09% |  |
| Nc1ccccc1S(=O)(=O)O | -0.647% |  |
| Nc1nc2c(ncn2COC(CO)CO)c(=O)[nH]1 | -2.49% [at 42.5 µM] |  |
| CCN(CC)CCOCCOC(=O)C1(c2ccccc2)CCCC1 | -24.1% [at 42.5 µM] |  |
| C[C@H]1C[C@@H](O)CC(C)(C)C1 | 5.1% |  |
| CC/C=C\CCOC(C)=O | -9.21% |  |
